# Experimental data as given in publication PMC7862700, “An all-to-all approach to the identification of sequence-specific readers for epigenetic DNA modifications on cytosine”.
# What was measured:
# Assay in all cases: DAPPL (digital affinity profiling via proximity ligation, sequencing); 10 mM Tris-HCl pH 7.5, 50 mM NaCl, 1 mM DTT, 4% glycerol, room temperature, 30 min; GST-TFs on glutathione beads, 16-mer random dsDNA library, 0.1% formaldehyde crosslink after washing; high values mean tight binding
# FLI1 = target: T1, FLI1 (Homo sapiens, UniProt Q01543 1-452); conditions: protein: recombinant; tags: N-terminal GST; dsDNA, one strand shown
# T1 sequence: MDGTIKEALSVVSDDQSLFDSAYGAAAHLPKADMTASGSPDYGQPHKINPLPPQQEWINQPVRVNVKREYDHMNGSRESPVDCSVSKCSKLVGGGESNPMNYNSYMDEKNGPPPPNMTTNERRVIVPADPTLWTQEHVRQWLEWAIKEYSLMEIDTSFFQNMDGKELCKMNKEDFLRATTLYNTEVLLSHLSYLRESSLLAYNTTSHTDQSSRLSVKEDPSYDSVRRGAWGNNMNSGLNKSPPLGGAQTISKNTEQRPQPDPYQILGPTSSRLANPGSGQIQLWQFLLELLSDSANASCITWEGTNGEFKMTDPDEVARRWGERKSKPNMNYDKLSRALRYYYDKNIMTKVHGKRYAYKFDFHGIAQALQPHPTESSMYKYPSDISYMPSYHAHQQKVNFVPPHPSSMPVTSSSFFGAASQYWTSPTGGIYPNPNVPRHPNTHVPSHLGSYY
# Method in brief: (§1)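 Pools of DNA-barcoded human transcription factors, expressed in yeast as GST fusions on glutathione beads and combined with a tag-only sample, were incubated with 200 nmole of a 16-mer random double-stranded DNA library. Incubation took 30 min at room temperature in Tris/NaCl/DTT/glycerol buffer and was followed by washing, 0.1% formaldehyde crosslinking, proximity ligation (BsaI/T4 ligase, 1 h, 37 °C), PCR amplification and sequencing on an Illumina NextSeq500. Binding signal is the ratio of a hexamer's read frequency for a factor to its frequency for the tag-only sample.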
# ELK1 = target: T2, ELK1 (Homo sapiens, UniProt P19419 1-428); conditions: protein: recombinant; tags: N-terminal GST; dsDNA, one strand shown
# T2 sequence: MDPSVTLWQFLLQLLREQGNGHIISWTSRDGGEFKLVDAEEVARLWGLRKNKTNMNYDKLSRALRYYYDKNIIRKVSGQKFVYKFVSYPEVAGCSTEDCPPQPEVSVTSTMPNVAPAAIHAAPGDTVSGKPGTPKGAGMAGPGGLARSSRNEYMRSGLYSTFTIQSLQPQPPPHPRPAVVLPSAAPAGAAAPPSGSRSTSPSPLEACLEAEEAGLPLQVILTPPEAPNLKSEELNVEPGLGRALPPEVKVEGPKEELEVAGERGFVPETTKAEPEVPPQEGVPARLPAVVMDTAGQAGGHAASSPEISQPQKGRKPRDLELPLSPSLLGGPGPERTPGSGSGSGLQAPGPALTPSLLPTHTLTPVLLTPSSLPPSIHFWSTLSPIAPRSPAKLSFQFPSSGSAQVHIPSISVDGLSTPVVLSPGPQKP
# Method in brief: as §1
# GABPA = target: T3, GABPA (Homo sapiens, UniProt Q06546 1-454); conditions: protein: recombinant; tags: N-terminal GST; dsDNA, one strand shown
# T3 sequence: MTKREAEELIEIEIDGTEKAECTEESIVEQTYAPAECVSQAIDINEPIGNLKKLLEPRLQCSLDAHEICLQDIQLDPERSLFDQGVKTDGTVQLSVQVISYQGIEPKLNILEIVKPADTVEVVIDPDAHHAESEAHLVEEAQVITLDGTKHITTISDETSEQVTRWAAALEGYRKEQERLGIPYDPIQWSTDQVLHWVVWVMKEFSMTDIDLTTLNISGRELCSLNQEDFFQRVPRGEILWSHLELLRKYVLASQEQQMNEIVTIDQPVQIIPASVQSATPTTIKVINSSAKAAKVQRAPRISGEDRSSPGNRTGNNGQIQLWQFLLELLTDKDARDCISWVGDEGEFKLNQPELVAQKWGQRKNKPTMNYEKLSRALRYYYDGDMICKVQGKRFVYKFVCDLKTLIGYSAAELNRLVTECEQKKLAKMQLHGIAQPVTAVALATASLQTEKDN
# Method in brief: as §1
# ERG = target: T4, ERG (Homo sapiens, UniProt P11308 1-479); conditions: protein: recombinant; tags: N-terminal GST; dsDNA, one strand shown
# T4 sequence: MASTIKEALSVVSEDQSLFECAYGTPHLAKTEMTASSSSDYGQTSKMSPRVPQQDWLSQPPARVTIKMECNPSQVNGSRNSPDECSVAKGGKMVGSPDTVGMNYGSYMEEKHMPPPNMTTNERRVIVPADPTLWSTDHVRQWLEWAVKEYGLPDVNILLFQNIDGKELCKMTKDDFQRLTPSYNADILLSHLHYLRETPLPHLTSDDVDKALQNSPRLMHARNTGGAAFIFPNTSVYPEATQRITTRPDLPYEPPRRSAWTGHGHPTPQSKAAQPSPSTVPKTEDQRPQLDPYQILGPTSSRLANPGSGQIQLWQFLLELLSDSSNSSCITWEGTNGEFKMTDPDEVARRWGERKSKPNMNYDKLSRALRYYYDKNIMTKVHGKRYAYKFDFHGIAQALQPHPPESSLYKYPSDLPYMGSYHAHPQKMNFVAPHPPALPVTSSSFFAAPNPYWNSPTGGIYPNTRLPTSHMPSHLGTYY
# Method in brief: as §1
# ELF1 = ELF1 (Homo sapiens, UniProt P32519 1-619); conditions: protein: recombinant; tags: N-terminal GST; dsDNA, one strand shown
# Method in brief: as §1
# EHF = target: T5, EHF (Homo sapiens, UniProt Q9NZC4 1-300); conditions: protein: recombinant; tags: N-terminal GST; dsDNA, one strand shown
# T5 sequence: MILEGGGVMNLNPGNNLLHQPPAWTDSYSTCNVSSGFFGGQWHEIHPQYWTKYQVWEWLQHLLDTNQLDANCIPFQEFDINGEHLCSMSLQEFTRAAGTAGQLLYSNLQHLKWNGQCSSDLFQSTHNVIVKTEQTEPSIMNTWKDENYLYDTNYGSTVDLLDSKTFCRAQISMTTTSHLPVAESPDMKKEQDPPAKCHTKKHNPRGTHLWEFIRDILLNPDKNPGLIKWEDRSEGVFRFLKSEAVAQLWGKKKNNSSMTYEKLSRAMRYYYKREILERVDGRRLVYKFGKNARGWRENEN
# Method in brief: as §1
# SPI1 = SPI1 (Homo sapiens, UniProt P17947 1-270); conditions: protein: recombinant; tags: N-terminal GST; dsDNA, one strand shown
# Method in brief: as §1
# SPIB = SPIB (Homo sapiens, UniProt Q01892 1-262); conditions: protein: recombinant; tags: N-terminal GST; dsDNA, one strand shown
# Method in brief: as §1
# ELK3 = target: T6, ELK3 (Homo sapiens, UniProt P41970 1-407); conditions: protein: recombinant; tags: N-terminal GST; dsDNA, one strand shown
# T6 sequence: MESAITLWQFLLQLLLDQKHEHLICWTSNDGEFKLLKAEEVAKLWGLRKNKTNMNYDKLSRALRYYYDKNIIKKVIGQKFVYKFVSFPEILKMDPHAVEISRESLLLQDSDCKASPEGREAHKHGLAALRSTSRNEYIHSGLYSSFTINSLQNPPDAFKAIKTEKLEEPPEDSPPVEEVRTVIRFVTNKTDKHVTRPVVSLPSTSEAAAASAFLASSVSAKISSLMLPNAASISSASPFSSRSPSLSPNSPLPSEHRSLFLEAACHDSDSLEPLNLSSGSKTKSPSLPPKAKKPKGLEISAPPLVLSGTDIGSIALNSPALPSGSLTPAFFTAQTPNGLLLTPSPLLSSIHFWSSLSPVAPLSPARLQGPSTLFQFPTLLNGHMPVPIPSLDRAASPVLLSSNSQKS
# Method in brief: as §1
# FEV = target: T7, FEV (Homo sapiens, UniProt Q99581 1-238); conditions: protein: recombinant; tags: N-terminal GST; dsDNA, one strand shown
# T7 sequence: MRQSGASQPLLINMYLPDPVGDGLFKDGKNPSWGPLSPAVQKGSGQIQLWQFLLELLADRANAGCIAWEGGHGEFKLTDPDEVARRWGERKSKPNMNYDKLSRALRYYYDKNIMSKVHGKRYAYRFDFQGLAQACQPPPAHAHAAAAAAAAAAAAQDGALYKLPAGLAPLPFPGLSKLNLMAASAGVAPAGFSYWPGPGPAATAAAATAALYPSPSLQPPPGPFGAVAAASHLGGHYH
# Method in brief: as §1
# ETV5 = ETV5 (Homo sapiens, UniProt P41161 1-510); conditions: protein: recombinant; tags: N-terminal GST; dsDNA, one strand shown
# Method in brief: as §1
# HSF1 = HSF1 (Homo sapiens, UniProt Q00613 1-529); conditions: protein: recombinant; tags: N-terminal GST; chain copies: 3; dsDNA, one strand shown
# Method in brief: as §1
# SPIC = target: T8, SPIC (Homo sapiens, UniProt Q8N5J4 1-248); conditions: protein: recombinant; tags: N-terminal GST; dsDNA, one strand shown
# T8 sequence: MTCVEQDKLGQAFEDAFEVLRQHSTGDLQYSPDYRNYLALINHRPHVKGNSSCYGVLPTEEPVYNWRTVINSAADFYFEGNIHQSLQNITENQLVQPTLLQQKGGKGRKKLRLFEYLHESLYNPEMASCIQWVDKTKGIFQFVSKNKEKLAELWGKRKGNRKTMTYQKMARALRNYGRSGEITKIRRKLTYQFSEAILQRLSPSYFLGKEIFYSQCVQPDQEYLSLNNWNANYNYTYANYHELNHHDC
# Method in brief: as §1
# ELF4 = ELF4 (Homo sapiens, UniProt Q99607 1-663); conditions: protein: recombinant; tags: N-terminal GST; dsDNA, one strand shown
# Method in brief: as §1
# ELK4 = target: T9, ELK4 (Homo sapiens, UniProt P28324-2 1-405); conditions: protein: recombinant; tags: N-terminal GST; dsDNA, one strand shown
# T9 sequence: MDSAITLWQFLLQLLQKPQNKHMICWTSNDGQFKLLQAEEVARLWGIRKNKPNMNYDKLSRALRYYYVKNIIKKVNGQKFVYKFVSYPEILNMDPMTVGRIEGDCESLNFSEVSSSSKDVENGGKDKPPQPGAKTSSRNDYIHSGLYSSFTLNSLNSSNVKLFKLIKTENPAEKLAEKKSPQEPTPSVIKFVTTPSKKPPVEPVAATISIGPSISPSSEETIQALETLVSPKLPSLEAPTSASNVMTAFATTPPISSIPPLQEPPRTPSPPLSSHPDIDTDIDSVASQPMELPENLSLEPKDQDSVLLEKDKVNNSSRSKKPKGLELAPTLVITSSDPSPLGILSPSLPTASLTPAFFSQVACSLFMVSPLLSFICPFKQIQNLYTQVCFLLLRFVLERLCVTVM
# Method in brief: as §1
# ETV2 = target: T10, ETV2 (Homo sapiens, UniProt O00321 1-342); conditions: protein: recombinant; tags: N-terminal GST; dsDNA, one strand shown
# T10 sequence: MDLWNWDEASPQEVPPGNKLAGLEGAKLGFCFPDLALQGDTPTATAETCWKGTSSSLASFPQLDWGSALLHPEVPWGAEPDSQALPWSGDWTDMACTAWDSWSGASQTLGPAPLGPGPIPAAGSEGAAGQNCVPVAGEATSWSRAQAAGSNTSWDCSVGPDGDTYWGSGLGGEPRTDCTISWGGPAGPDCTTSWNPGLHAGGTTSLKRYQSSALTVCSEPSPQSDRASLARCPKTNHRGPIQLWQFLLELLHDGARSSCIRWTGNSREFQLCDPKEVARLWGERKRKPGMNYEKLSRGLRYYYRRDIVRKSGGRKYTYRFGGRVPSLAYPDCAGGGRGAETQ
# Method in brief: as §1
# ELF3 = target: T11, ELF3 (Homo sapiens, UniProt P78545 1-371); conditions: protein: recombinant; tags: N-terminal GST; dsDNA, one strand shown
# T11 sequence: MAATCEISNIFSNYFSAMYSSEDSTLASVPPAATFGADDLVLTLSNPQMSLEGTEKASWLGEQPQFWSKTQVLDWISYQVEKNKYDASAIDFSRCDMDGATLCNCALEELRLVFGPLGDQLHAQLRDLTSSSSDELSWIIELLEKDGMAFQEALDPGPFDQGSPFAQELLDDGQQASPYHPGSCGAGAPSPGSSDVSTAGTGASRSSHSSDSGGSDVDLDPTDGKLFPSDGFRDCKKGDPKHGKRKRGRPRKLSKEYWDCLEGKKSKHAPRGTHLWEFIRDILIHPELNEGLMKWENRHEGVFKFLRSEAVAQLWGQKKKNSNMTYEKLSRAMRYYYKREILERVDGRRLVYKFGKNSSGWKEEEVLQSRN
# Method in brief: as §1
# CRX = CRX (Homo sapiens, UniProt O43186 1-299); conditions: protein: recombinant; tags: N-terminal GST; dsDNA, one strand shown
# Method in brief: as §1
# ETV1 = ETV1 (Homo sapiens, UniProt P50549 1-477); conditions: protein: recombinant; tags: N-terminal GST; dsDNA, one strand shown
# Method in brief: as §1
# Chain of CRX (O43186 whole entry): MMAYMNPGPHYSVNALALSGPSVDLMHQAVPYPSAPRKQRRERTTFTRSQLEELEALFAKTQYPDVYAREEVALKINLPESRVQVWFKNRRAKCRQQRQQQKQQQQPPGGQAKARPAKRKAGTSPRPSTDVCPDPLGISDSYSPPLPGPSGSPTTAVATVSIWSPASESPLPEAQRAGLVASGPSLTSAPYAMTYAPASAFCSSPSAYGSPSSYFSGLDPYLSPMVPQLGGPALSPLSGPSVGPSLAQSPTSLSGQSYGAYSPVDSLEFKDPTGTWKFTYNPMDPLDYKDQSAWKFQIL
# Chain of ETV1 (P50549 whole entry): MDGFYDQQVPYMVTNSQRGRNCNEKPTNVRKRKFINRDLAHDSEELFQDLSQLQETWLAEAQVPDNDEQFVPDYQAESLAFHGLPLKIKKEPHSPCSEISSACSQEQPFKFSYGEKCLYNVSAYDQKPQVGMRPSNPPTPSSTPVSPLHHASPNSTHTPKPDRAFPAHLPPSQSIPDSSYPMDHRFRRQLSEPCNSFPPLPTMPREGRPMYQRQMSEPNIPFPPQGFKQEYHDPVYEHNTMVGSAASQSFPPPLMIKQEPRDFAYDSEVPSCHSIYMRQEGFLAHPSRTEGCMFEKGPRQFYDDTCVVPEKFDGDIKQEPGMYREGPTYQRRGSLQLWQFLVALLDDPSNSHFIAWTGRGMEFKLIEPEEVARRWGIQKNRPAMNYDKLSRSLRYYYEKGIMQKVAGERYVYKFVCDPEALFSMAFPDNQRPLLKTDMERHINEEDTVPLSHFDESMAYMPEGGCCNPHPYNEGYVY
# Chain of HSF1 (Q00613 whole entry): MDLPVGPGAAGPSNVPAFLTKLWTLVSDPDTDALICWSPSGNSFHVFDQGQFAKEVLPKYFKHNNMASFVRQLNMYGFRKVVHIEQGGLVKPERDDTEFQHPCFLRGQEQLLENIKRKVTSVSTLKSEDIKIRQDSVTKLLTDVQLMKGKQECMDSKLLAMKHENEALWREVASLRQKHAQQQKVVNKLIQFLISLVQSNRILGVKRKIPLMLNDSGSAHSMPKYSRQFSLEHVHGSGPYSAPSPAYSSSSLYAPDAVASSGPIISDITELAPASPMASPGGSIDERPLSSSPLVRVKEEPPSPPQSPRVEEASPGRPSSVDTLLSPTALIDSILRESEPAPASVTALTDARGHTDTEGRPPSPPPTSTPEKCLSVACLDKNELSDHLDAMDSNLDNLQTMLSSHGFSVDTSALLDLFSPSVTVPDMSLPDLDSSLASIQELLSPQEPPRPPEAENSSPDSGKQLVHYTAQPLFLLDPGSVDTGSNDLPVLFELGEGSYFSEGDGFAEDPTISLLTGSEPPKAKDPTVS
# Chain of ELF4 (Q99607 whole entry): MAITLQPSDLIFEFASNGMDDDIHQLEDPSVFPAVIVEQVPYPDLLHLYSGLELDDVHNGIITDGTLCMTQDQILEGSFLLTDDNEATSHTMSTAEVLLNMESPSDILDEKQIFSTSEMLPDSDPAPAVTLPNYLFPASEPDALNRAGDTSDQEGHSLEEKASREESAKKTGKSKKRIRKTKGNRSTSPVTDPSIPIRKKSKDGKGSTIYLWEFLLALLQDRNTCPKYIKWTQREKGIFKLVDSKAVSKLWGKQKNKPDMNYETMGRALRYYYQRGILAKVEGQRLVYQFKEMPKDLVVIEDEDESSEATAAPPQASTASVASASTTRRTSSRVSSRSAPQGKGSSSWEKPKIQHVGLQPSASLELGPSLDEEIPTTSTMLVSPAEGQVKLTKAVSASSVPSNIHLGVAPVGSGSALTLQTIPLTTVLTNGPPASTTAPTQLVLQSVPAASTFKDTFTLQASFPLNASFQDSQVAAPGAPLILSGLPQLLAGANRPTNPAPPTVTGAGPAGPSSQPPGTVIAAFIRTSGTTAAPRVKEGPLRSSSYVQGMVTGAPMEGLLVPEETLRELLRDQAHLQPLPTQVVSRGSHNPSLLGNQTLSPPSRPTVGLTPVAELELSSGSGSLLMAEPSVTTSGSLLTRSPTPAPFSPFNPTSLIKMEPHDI
# Chain of SPIB (Q01892 whole entry): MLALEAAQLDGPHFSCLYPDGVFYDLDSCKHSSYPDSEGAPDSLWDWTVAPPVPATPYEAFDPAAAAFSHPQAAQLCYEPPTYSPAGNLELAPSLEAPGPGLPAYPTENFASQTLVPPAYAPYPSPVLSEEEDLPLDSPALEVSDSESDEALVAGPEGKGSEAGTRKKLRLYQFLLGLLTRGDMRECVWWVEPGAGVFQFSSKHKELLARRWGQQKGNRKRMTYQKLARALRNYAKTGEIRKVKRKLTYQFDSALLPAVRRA
# Chain of ELF1 (P32519 whole entry): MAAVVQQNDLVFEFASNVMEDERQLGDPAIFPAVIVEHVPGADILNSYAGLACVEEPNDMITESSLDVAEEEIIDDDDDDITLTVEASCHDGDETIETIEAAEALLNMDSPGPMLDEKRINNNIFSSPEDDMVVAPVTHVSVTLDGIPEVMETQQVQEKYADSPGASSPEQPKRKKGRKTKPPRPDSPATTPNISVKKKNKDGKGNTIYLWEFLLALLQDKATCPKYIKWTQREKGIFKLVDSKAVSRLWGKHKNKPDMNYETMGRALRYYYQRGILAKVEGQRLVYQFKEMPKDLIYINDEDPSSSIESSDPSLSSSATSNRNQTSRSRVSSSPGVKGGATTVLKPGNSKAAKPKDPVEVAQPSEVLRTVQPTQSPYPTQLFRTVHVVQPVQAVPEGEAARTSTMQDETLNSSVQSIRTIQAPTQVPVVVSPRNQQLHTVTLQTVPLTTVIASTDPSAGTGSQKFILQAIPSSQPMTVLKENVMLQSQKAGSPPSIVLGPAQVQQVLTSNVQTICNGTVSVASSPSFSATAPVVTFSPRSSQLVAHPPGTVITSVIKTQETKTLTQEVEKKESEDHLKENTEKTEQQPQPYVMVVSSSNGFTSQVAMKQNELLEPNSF
# Chain of ETV5 (P41161 whole entry): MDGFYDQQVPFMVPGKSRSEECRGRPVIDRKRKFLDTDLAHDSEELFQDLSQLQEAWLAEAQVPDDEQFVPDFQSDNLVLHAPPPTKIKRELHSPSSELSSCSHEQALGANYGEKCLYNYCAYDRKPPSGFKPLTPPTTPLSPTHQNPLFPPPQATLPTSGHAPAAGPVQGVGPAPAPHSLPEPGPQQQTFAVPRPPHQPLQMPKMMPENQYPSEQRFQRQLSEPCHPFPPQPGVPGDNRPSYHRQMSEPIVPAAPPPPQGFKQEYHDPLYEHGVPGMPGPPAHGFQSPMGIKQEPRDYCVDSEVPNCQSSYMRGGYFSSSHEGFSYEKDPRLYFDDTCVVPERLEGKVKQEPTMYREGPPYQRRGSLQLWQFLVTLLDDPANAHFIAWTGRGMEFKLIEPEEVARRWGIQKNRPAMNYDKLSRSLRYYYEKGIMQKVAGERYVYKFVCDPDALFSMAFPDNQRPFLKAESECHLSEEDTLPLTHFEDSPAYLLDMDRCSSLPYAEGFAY
sequence,measurement,setting,value
CTTACA,binding signal,FLI1,"1.28 fold enrichment (6-mer frequency, TF over GST control)"
same,binding signal,ELK1,"1.3 fold enrichment (6-mer frequency, TF over GST control)"
same,binding signal,GABPA,"1.32 fold enrichment (6-mer frequency, TF over GST control)"
same,binding signal,ERG,"1.21 fold enrichment (6-mer frequency, TF over GST control)"
same,binding signal,ELF1,"1.24 fold enrichment (6-mer frequency, TF over GST control)"
same,binding signal,EHF,"1.33 fold enrichment (6-mer frequency, TF over GST control)"
same,binding signal,SPI1,"1.22 fold enrichment (6-mer frequency, TF over GST control)"
same,binding signal,SPIB,"1.21 fold enrichment (6-mer frequency, TF over GST control)"
same,binding signal,ELK3,"1.24 fold enrichment (6-mer frequency, TF over GST control)"
same,binding signal,FEV,"1.18 fold enrichment (6-mer frequency, TF over GST control)"
same,binding signal,ETV5,"1.31 fold enrichment (6-mer frequency, TF over GST control)"
same,binding signal,HSF1,"1.31 fold enrichment (6-mer frequency, TF over GST control)"
same,binding signal,SPIC,"1.27 fold enrichment (6-mer frequency, TF over GST control)"
same,binding signal,ELF4,"1.25 fold enrichment (6-mer frequency, TF over GST control)"
same,binding signal,ELK4,"1.3 fold enrichment (6-mer frequency, TF over GST control)"
same,binding signal,ETV2,"1.28 fold enrichment (6-mer frequency, TF over GST control)"
same,binding signal,ELF3,"1.41 fold enrichment (6-mer frequency, TF over GST control)"
same,binding signal,CRX,"1.6 fold enrichment (6-mer frequency, TF over GST control)"
same,binding signal,ETV1,"1.24 fold enrichment (6-mer frequency, TF over GST control)"
